Data as given in PubChem BioAssay AID1159580 (chemical genetic matrix, 2015).
Values joined by “and” are separate entries in the source; they are usually repeats but may differ in a detail not shown here. Identical values can stand only once. Out of some 5,500 compounds screened, about 2,000 (36%) were called active. Inconclusive results (about 18%) are left out. Rule as the data show it: active = normalized growth mostly below about 0.91 (no sharp cut-off); inconclusive = no clear call, values can overlap the other calls; inactive = mostly above about 0.92. Some of the results follow.

Assay: chemical genetic growth profiling, strain panel (AID 1159580);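 also: tested at 20 µM; growth read once vehicle control cultures reached saturation at 30 °C; 1 = growth at the plate median or of vehicle wells; lower values mean less growth of the strain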
Settings: S. cerevisiae deletion strains, growth OD

Measured: normalized growth

CC(C)NCC(O)c1ccc(O)c(O)c1 (stereo not given)
inactive: locus YAL013W, strain DEP1, active compounds read low 1.01 | locus YAL021C, strain ccr4, active compounds read low 0.994 | locus YAL026C, strain drs2, active compounds read low 0.994 | locus YAL030W, strain snc1, active compounds read low 0.996 | locus YAL040C, strain CLN3, active compounds read low 1 and 1.06 | locus YBL061C, strain skt5, active compounds read low 0.99 | locus YBR009C, strain hhf1, active compounds read low 0.995 | locus YBR021W, strain FUR4, active compounds read low 1.01 | locus YBR023C, strain chs3, active compounds read low 0.982 | locus YBR171W, strain sec66, active compounds read low 0.979 | locus YBR229C, strain ROT2, active compounds read low 1.02 | locus YBR231C, strain swc5, active compounds read low 0.997 | locus YBR279W, strain paf1, active compounds read low 0.973 | locus YCL011C, strain gbp2, active compounds read low 0.978 | locus YCL016C, strain dcc1, active compounds read low 0.951 | locus YCL029C, strain bik1, active compounds read low 1 | locus YCL061C, strain MRC1 (second series), active compounds read low 0.995 and 0.99 | locus YCL061C, strain MRC1, active compounds read low 0.985 | locus YCL069W, strain vba3, active compounds read low 1 | locus YCR088W, strain abp1, active compounds read low 0.99 | locus YDL005C, strain med2, active compounds read low 0.997 | locus YDL035C, strain GPR1, active compounds read low 1.02 | locus YDL040C, strain nat1, active compounds read low 1.01 | locus YDL074C, strain BRE1, active compounds read low 1.03 | locus YDL101C, strain DUN1, active compounds read low 1.01 | locus YDL185W, strain tfp1, active compounds read low 0.984 | locus YDL192W, strain arf1, active compounds read low 1 | locus YDR001C, strain nth1, active compounds read low 0.992 | locus YDR069C, strain doa4, active compounds read low 1.02 | locus YDR101C, strain arx1, active compounds read low 1.02 | locus YDR137W, strain rgp1, active compounds read low 1 | locus YDR150W, strain NUM1, active compounds read low 1.02 and 0.999 | locus YDR159W, strain sac3, active compounds read low 1.01 | locus YDR162C, strain NBP2, active compounds read low 1 | locus YDR195W, strain ref2 0.992 | locus YDR297W, strain sur2, active compounds read low 0.99 | locus YDR318W, strain mcm21, active compounds read low 0.996 | locus YDR334W, strain swr1, active compounds read low 0.982 | locus YDR335W, strain msn5, active compounds read low 0.992 | locus YDR363W, strain ESC2, active compounds read low 1.02 and 0.978 | locus YDR388W, active compounds read low 0.994 | locus YDR392W, strain spt3, active compounds read low 0.912 | locus YDR502C, strain sam2, active compounds read low 0.999 | locus YEL003W, strain gim4, active compounds read low 1.01 | locus YEL037C, strain rad23, active compounds read low 0.993 | locus YEL061C, strain CIN8 (second series), active compounds read low 0.994 | locus YEL061C, strain CIN8, active compounds read low 1.01 | locus YER002W, strain NOP16, active compounds read low 0.997 and 0.956 | locus YER015W, strain faa2, active compounds read low 0.995 | locus YER016W, strain bim1, active compounds read low 1.01 | locus YER110C, active compounds read low 0.997 | locus YER111C, strain swi4, active compounds read low 0.985 | locus YER155C, strain BEM2 (second series), active compounds read low 0.989 | locus YER155C, strain BEM2, active compounds read low 1.01 | locus YER167W, strain BCK2, active compounds read low 0.992 | locus YFR010W, strain ubp6, active compounds read low 0.992 | locus YGL078C, strain dbp3, active compounds read low 0.995 | locus YGL086W, strain mad1, active compounds read low 0.994 | locus YGL167C, strain pmr1, active compounds read low 0.989 | locus YGL173C, strain kem1, active compounds read low 0.999 | locus YGL227W, strain vid30, active compounds read low 0.99 | locus YGL240W, strain doc1, active compounds read low 0.982 | locus YGL248W, strain PDE1, active compounds read low 1.01 | locus YGL253W, strain hxk2, active compounds read low 0.999 | locus YGR078C, strain PAC10, active compounds read low 1.02 and 0.98 | locus YGR135W, strain pre9, active compounds read low 0.993 | locus YGR229C, strain SMI1, active compounds read low 1.01 | locus YGR252W, strain gcn5, active compounds read low 0.936 | locus YHR013C, strain ard1, active compounds read low 0.976 | locus YHR027C, strain rpn1, active compounds read low 0.997 | locus YHR030C, strain SLT2, active compounds read low 1.01 and 0.977 | locus YHR079C, strain IRE1 (second series), active compounds read low 1 | locus YHR079C, strain IRE1, active compounds read low 0.993 | locus YHR094C, strain hxt1, active compounds read low 0.987 | locus YHR129C, strain ARP1, active compounds read low 1.01 | locus YHR142W, strain chs7, active compounds read low 0.965 | locus YHR200W, strain rpn10, active compounds read low 1 | locus YIL066C, strain RNR3, active compounds read low 1.01 | locus YIL073C, strain SPO22, active compounds read low 1.05 | locus YIL125W, strain kgd1, active compounds read low 0.99 | locus YIR030C, strain dcg1, active compounds read low 1.01 | locus YJL092W, strain hpr5, active compounds read low 0.985 | locus YJL095W, strain BCK1 (second series), active compounds read low 0.995 | locus YJL095W, strain BCK1, active compounds read low 1.03 and 0.991 | locus YJL115W, strain asf1, active compounds read low 0.995 | locus YJL129C, strain trk1, active compounds read low 0.979 | locus YJL134W, strain LCB3, active compounds read low 1.02 | locus YJL154C, strain vps35, active compounds read low 0.995 | locus YJL164C, strain tpk1, active compounds read low 0.998 | locus YJL166W, strain qcr8, active compounds read low 0.972 | locus YJL168C, strain set2, active compounds read low 0.984 | locus YJL187C, strain SWE1 (second series), active compounds read low 1.01 | locus YJL187C, strain SWE1, active compounds read low 1 | locus YJR043C, strain POL32, active compounds read low 1.01 | locus YJR066W, strain TOR1, active compounds read low 0.944
